# Measurements: paper PMC7862700, “An all-to-all approach to the identification of sequence-specific readers for epigenetic DNA modifications on cytosine”
# What was measured:
# Experiment in all cases: DAPPL (digital affinity profiling via proximity ligation, sequencing); 10 mM Tris-HCl pH 7.5, 50 mM NaCl, 1 mM DTT, 4% glycerol, room temperature, 30 min; GST-TFs on glutathione beads, 16-mer random dsDNA library, 0.1% formaldehyde crosslink after washing; high values mean tight binding
# FEV = target: T1, FEV (Homo sapiens, UniProt Q99581 1-238); conditions: protein: recombinant; tags: N-terminal GST; dsDNA, one strand shown
# T1 sequence: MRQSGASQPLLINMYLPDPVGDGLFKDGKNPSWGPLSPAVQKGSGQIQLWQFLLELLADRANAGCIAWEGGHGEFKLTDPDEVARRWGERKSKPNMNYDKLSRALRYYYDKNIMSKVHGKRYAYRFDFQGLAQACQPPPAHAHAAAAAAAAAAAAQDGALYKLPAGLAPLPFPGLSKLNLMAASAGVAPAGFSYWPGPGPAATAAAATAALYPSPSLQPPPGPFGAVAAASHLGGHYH
# How it was run: (§1)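 After expression in yeast as GST fusions, human transcription factors were bound to glutathione beads, DNA-barcoded and mixed with a tag-only sample. The pools were incubated with 200 nmole of a 16-mer random double-stranded DNA library in Tris/NaCl/DTT/glycerol buffer (30 min, room temperature), washed and crosslinked with 0.1% formaldehyde. Proximity ligation with BsaI/T4 ligase ran for 1 h at 37 °C, before PCR amplification and sequencing on an Illumina NextSeq500. Binding signal is a hexamer's read frequency for a factor divided by its frequency for the tag-only sample.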
# ETV5 = ETV5 (Homo sapiens, UniProt P41161 1-510); conditions: protein: recombinant; tags: N-terminal GST; dsDNA, one strand shown
# How it was run: as §1
# HSF1 = HSF1 (Homo sapiens, UniProt Q00613 1-529); conditions: protein: recombinant; tags: N-terminal GST; chain copies: 3; dsDNA, one strand shown
# How it was run: as §1
# SPIC = target: T2, SPIC (Homo sapiens, UniProt Q8N5J4 1-248); conditions: protein: recombinant; tags: N-terminal GST; dsDNA, one strand shown
# T2 sequence: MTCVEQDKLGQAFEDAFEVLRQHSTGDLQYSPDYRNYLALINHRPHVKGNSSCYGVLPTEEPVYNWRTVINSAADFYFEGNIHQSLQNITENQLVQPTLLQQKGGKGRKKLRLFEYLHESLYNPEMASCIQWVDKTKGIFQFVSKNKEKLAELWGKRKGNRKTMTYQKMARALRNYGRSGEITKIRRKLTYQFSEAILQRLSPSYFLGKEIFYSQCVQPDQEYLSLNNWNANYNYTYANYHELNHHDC
# How it was run: as §1
# ELF4 = ELF4 (Homo sapiens, UniProt Q99607 1-663); conditions: protein: recombinant; tags: N-terminal GST; dsDNA, one strand shown
# How it was run: as §1
# ELK4 = target: T3, ELK4 (Homo sapiens, UniProt P28324-2 1-405); conditions: protein: recombinant; tags: N-terminal GST; dsDNA, one strand shown
# T3 sequence: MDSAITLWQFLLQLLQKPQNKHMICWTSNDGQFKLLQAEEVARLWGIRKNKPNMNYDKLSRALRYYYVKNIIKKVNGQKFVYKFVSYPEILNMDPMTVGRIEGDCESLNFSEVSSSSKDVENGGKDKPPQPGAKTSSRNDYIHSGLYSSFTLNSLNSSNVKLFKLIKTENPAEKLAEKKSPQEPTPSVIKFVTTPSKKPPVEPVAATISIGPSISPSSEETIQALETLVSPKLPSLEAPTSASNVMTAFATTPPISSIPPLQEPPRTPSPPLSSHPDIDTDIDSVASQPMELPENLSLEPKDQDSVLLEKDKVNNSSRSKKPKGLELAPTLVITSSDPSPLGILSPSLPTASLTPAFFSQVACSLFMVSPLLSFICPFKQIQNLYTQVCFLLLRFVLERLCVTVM
# How it was run: as §1
# ETV2 = target: T4, ETV2 (Homo sapiens, UniProt O00321 1-342); conditions: protein: recombinant; tags: N-terminal GST; dsDNA, one strand shown
# T4 sequence: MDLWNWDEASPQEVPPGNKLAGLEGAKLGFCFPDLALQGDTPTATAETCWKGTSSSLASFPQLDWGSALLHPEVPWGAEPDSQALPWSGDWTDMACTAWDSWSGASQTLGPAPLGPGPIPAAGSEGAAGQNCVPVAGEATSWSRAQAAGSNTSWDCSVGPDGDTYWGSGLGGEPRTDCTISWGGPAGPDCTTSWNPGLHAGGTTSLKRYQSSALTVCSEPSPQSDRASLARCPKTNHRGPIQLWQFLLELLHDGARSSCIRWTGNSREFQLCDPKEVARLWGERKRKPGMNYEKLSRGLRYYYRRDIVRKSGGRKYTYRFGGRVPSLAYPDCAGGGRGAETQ
# How it was run: as §1
# ELF3 = target: T5, ELF3 (Homo sapiens, UniProt P78545 1-371); conditions: protein: recombinant; tags: N-terminal GST; dsDNA, one strand shown
# T5 sequence: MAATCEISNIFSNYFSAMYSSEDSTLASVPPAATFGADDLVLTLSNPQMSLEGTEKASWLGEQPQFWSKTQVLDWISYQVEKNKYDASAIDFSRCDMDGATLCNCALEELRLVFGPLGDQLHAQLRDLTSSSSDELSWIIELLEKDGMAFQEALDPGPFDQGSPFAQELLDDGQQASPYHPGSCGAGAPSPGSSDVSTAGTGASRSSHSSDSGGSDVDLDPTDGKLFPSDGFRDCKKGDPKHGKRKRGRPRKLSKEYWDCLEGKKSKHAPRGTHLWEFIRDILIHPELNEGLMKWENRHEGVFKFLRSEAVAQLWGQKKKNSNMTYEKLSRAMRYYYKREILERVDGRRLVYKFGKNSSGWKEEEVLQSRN
# How it was run: as §1
# CRX = CRX (Homo sapiens, UniProt O43186 1-299); conditions: protein: recombinant; tags: N-terminal GST; dsDNA, one strand shown
# How it was run: as §1
# ETV1 = ETV1 (Homo sapiens, UniProt P50549 1-477); conditions: protein: recombinant; tags: N-terminal GST; dsDNA, one strand shown
# How it was run: as §1
# ERF = target: T6, ERF (Homo sapiens, UniProt P50548 1-548); conditions: protein: recombinant; tags: N-terminal GST; dsDNA, one strand shown
# T6 sequence: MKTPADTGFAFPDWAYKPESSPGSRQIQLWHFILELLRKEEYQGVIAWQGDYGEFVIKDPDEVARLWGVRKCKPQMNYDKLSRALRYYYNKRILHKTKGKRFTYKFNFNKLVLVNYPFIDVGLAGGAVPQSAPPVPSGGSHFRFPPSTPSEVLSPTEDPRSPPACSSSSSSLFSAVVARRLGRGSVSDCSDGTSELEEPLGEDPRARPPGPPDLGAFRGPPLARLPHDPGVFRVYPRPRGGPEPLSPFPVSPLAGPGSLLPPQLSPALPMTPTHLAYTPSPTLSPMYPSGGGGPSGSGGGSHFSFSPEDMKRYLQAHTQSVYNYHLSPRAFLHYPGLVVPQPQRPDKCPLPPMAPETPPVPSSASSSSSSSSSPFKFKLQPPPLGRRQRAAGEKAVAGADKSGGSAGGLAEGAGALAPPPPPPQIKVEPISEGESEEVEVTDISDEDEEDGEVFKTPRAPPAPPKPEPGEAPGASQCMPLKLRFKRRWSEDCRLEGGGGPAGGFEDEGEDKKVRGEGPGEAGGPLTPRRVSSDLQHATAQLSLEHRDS
# How it was run: as §1
# ETV3L = target: T7, ETV3L (Homo sapiens, UniProt Q6ZN32 1-361); conditions: protein: recombinant; tags: N-terminal GST; dsDNA, one strand shown
# T7 sequence: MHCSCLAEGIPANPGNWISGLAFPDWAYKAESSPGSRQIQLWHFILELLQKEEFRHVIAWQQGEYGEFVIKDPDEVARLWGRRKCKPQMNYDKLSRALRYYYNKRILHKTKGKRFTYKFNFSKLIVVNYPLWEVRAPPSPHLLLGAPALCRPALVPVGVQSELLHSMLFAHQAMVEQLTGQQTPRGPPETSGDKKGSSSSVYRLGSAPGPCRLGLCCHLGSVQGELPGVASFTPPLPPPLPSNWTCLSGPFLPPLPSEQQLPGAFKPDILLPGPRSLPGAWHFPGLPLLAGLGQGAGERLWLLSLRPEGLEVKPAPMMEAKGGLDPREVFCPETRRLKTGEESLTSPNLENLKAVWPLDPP
# How it was run: as §1
# ETS2 = target: T8, ETS2 (Homo sapiens, UniProt P15036 1-469); conditions: protein: recombinant; tags: N-terminal GST; dsDNA, one strand shown
# T8 sequence: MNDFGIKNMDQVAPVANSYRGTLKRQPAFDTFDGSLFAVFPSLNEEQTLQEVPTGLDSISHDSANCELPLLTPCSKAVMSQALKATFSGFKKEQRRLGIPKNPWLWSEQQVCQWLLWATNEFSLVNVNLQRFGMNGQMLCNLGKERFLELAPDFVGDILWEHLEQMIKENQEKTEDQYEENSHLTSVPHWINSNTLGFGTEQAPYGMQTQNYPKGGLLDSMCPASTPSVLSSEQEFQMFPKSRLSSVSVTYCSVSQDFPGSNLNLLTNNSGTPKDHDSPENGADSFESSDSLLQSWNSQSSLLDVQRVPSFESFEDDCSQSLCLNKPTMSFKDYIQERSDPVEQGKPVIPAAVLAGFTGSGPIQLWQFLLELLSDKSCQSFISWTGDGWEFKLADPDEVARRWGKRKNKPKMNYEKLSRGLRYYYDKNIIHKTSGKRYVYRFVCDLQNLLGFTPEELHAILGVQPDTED
# How it was run: as §1
# SPDEF = target: T9, SPDEF (Homo sapiens, UniProt O95238 1-335); conditions: protein: recombinant; tags: N-terminal GST; dsDNA, one strand shown
# T9 sequence: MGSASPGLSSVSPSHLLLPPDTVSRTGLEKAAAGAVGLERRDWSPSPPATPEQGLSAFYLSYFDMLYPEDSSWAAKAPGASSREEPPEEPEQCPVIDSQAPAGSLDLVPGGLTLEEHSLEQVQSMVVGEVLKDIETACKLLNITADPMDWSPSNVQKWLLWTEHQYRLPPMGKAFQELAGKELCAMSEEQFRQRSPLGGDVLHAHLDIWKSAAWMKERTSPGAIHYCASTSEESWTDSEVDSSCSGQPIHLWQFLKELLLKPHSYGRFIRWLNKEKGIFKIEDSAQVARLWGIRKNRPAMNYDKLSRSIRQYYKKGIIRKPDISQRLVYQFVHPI
# How it was run: as §1
# ETV7 = target: T10, ETV7 (Homo sapiens, UniProt Q9Y603 1-341); conditions: protein: recombinant; tags: N-terminal GST; dsDNA, one strand shown
# T10 sequence: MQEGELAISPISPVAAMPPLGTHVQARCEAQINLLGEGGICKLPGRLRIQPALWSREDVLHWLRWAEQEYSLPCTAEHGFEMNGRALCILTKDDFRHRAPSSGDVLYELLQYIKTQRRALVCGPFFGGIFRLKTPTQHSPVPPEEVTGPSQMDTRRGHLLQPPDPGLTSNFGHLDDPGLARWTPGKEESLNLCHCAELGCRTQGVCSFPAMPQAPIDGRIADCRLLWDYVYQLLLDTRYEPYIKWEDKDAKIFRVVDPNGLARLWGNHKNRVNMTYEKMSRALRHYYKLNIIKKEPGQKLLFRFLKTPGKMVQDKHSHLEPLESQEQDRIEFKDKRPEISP
# How it was run: as §1
# ELF5 = target: T11, ELF5 (Homo sapiens, UniProt Q9UKW6-2 1-255); conditions: protein: recombinant; tags: N-terminal GST; dsDNA, one strand shown
# T11 sequence: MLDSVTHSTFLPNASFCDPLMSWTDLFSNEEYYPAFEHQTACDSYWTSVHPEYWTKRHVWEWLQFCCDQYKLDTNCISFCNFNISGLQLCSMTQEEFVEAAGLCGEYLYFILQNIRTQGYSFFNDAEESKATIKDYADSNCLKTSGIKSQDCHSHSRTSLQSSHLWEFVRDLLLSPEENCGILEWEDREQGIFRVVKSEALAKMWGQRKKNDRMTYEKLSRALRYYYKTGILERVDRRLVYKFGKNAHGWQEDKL
# How it was run: as §1
# ETV3 = target: T12, ETV3 (Homo sapiens, UniProt P41162-2 1-143); conditions: protein: recombinant; tags: N-terminal GST; dsDNA, one strand shown
# T12 sequence: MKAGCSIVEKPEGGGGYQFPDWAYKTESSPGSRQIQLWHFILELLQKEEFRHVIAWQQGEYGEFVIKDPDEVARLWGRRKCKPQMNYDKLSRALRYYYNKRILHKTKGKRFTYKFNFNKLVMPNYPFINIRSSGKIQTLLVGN
# How it was run: as §1
# ETV6 = ETV6 (Homo sapiens, UniProt P41212 1-452); conditions: protein: recombinant; tags: N-terminal GST; dsDNA, one strand shown
# How it was run: as §1
# Sequence of ETV1 (P50549 whole entry): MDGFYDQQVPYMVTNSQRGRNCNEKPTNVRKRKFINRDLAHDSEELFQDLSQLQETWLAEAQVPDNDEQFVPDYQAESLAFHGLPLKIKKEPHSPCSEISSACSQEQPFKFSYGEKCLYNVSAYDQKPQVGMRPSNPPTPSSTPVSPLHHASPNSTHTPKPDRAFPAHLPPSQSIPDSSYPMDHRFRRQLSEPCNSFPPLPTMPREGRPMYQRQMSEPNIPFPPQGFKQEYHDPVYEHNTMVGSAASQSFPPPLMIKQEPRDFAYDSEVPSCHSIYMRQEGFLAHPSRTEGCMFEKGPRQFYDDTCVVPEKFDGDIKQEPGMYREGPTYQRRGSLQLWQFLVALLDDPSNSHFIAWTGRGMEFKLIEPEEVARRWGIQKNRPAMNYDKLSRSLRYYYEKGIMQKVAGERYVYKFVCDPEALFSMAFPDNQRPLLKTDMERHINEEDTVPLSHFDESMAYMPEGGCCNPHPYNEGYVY
# Sequence of ETV6 (P41212 whole entry): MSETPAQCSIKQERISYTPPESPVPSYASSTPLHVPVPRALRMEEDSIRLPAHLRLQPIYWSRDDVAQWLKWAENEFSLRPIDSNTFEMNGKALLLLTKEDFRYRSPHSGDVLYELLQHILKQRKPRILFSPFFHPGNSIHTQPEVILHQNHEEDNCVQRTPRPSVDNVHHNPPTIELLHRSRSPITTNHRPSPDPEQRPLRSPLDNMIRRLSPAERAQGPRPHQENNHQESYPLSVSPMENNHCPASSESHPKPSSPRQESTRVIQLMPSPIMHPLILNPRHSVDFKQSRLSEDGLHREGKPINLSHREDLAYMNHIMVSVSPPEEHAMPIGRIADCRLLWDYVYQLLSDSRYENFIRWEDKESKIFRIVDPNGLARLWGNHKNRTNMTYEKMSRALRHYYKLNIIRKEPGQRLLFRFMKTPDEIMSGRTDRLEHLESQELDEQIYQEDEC
# Sequence of HSF1 (Q00613 whole entry): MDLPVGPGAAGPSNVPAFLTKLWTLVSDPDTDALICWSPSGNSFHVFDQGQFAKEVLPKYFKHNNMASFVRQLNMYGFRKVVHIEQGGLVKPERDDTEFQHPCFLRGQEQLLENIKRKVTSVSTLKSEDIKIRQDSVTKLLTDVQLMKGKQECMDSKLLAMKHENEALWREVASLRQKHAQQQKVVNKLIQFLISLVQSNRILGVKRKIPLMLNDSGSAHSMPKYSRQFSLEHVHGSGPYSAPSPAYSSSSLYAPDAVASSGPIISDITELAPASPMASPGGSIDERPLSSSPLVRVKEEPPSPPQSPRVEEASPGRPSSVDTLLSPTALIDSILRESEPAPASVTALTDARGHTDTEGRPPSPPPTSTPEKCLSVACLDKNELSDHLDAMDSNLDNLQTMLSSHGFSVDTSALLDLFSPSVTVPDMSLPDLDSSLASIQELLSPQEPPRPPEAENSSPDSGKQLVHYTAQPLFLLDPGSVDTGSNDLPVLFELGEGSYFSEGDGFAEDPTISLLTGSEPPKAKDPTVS
# Sequence of CRX (O43186 whole entry): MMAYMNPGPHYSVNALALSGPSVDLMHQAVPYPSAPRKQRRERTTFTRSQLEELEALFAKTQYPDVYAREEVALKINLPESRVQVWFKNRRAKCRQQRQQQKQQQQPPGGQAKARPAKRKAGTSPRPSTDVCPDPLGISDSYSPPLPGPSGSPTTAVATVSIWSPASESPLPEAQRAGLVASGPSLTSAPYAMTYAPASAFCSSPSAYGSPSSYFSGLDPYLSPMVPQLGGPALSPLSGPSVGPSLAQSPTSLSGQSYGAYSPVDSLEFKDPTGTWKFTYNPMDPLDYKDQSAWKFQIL
# Sequence of ELF4 (Q99607 whole entry): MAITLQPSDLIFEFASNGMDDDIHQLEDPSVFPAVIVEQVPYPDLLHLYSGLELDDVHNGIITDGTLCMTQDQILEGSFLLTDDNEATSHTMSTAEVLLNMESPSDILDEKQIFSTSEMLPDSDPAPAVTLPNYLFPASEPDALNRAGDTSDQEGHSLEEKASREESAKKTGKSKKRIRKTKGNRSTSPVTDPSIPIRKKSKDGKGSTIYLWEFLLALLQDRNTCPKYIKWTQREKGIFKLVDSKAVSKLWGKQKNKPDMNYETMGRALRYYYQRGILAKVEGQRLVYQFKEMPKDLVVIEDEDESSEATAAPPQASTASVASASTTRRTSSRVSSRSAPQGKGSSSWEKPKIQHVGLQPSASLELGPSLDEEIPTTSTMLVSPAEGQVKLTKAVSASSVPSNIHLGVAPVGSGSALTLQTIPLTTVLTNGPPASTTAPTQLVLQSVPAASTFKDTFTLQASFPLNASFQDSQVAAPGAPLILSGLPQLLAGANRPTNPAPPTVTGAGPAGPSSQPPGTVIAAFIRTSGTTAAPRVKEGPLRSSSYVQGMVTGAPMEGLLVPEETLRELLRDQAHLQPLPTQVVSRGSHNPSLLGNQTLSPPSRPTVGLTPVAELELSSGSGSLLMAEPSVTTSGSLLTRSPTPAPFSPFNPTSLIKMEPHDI
# Sequence of ETV5 (P41161 whole entry): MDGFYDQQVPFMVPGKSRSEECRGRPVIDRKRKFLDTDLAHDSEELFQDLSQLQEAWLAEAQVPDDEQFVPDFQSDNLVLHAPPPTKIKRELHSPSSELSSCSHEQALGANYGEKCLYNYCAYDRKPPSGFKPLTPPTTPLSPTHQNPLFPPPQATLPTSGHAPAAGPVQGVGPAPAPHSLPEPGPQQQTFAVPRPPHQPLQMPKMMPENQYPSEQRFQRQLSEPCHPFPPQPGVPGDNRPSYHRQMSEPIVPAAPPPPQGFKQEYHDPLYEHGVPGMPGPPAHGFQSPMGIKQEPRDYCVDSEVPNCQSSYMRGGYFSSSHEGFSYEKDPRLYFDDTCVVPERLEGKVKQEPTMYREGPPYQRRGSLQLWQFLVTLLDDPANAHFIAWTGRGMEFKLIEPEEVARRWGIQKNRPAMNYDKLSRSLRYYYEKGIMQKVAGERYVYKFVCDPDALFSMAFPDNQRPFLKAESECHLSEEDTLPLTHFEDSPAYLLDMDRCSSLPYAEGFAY
sequence,measurement,setting,value
CTCCCC,binding signal,FEV,"1.4 fold enrichment (6-mer frequency, TF over GST control)"
same,binding signal,ETV5,"1.39 fold enrichment (6-mer frequency, TF over GST control)"
same,binding signal,HSF1,"1.14 fold enrichment (6-mer frequency, TF over GST control)"
same,binding signal,SPIC,"1.28 fold enrichment (6-mer frequency, TF over GST control)"
same,binding signal,ELF4,"1.42 fold enrichment (6-mer frequency, TF over GST control)"
same,binding signal,ELK4,"1.38 fold enrichment (6-mer frequency, TF over GST control)"
same,binding signal,ETV2,"1.63 fold enrichment (6-mer frequency, TF over GST control)"
same,binding signal,ELF3,"1.25 fold enrichment (6-mer frequency, TF over GST control)"
same,binding signal,CRX,"1.19 fold enrichment (6-mer frequency, TF over GST control)"
same,binding signal,ETV1,"1.46 fold enrichment (6-mer frequency, TF over GST control)"
same,binding signal,ERF,"1.51 fold enrichment (6-mer frequency, TF over GST control)"
same,binding signal,ETV3L,"1.29 fold enrichment (6-mer frequency, TF over GST control)"
same,binding signal,ETS2,"1.33 fold enrichment (6-mer frequency, TF over GST control)"
same,binding signal,SPDEF,"1.28 fold enrichment (6-mer frequency, TF over GST control)"
same,binding signal,ETV7,"1.37 fold enrichment (6-mer frequency, TF over GST control)"
same,binding signal,ELF5,"1.33 fold enrichment (6-mer frequency, TF over GST control)"
same,binding signal,ETV3,"1.38 fold enrichment (6-mer frequency, TF over GST control)"
same,binding signal,ETV6,"1.36 fold enrichment (6-mer frequency, TF over GST control)"
